Only some compounds are listed: those with a hit (about 3.7% of all), similar ones and a draw of the others.
BoNT-F LC inh: BoNT/F light chain protease inhibitors, primary screen, biochemical, flow cytometry, MLPCN library | Multiplex microsphere protease cleavage assay | 360,000 compounds, 0.22% hits | inhibition, % at 10 µM | Botulinum neurotoxin type F light chain protease (Clostridium botulinum); in the data active = inhibition above about 35%, passing the limit was not always enough; inconclusive = no clear call, values can overlap the other calls
MazEF act: activators of E. coli MazEF toxin-antitoxin RNase, primary screen, biochemical, fluorescence, uHTS. Endoribonuclease toxin MazF (Escherichia coli (strain K12)), P0AE70. FAM/BHQ RNA-DNA oligo cleavage fluorescence, 5 h. activation, % at 20 µM. 350,000 compounds, 0.32% hits; in the data active = activation above about 50%
BoNT A protease: BoNT/A light chain protease inhibitors, primary screen, biochemical, flow cytometry, MLPCN library; 360,000 compounds, 0.17% hits; Botulinum neurotoxin type A light chain protease (Clostridium botulinum A str. ATCC 3502); multiplex microsphere protease substrate cleavage; AID 588499, 2011; inhibition, % at 10 µM
Anthrax LF prot: Bacillus anthracis LF protease inhibitors, primary screen, biochemical, multiplex microsphere, MLPCN library; multiplex microsphere protease cleavage assay; inhibition, % at 10 µM; 360,000 compounds, 0.12% hits; AID 588501, 2011
Target sequence (P15917 whole entry, looked up): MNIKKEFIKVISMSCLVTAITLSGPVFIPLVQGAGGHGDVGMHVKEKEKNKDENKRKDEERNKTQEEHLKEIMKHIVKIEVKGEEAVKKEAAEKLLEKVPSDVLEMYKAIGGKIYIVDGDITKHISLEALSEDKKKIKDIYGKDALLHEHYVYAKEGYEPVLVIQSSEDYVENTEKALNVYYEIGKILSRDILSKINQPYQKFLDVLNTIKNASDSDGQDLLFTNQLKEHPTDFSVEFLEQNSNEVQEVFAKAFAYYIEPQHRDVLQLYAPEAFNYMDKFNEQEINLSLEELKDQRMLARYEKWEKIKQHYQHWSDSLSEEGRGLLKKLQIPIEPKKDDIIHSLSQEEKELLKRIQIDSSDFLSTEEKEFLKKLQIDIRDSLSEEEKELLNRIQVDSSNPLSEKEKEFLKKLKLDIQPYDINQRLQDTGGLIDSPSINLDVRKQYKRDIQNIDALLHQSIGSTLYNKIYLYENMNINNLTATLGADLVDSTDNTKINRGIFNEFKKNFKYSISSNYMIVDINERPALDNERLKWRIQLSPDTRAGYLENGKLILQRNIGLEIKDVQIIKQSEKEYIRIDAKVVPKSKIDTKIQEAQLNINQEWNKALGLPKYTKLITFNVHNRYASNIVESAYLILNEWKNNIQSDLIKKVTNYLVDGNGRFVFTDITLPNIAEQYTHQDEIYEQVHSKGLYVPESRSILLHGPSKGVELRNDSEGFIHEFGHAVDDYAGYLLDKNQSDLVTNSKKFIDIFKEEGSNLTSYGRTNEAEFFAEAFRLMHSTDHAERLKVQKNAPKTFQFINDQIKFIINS
Autofluor counter: compound fluorescence in toxin protease inhibitor counterscreen; compound autofluorescence counterscreen, microsphere flow cytometry; active compounds read high; AID 624483; fluorescence intensity (no concentration beside the values); 360,000 compounds, 3.1% hits; in the data active = fluorescence intensity above about 16000; inconclusive = no clear call, values can overlap the other calls
BoNT-A LC CP1: BoNT/A light chain protease inhibitors, confirmation, biochemical, flow cytometry, cherry pick 1. multiplex microsphere protease assay. shares compounds with BoNT-F LC inh. AID 602139, 2011. 720 compounds, 3% hits. inhibition, % at 10 µM; in the data active = inhibition above about 32%
BoNTF LC inh 1: BoNT/F light chain protease inhibitors, confirmation, biochemical, flow cytometry, cherry pick 1; shares compounds with BoNT-F LC inh; multiplex microsphere protease cleavage assay; inhibition, % at 10 µM; 720 tested, under 10 active; call rule not given here
Anthrax LF CP1: Bacillus anthracis LF protease inhibitors, confirmation, biochemical, multiplex microsphere, cherry pick 1; 720 tested, under 10 active; multiplex microsphere protease cleavage assay; shares compounds with BoNT-F LC inh; inhibition, % at 10 µM; call rule not given here
Hits are given with their value; . = inactive; ? = inconclusive; / = no result shown. Cut-off read from the data, not from the text of the source, unless noted: active = inhibition above about 30%; inconclusive = no clear call, values can overlap the other calls; inactive = below that.

SMILES	BoNT-F LC inh	MazEF act	BoNT A protease	Anthrax LF prot	Autofluor counter	BoNT-A LC CP1	BoNTF LC inh 1	Anthrax LF CP1
CC(C)Oc1ccc(C(=O)CCN2CCOCC2)cc1	.	.	.	.	.	.	.	.
COc1cccc(C(=O)NCc2ccc3[nH]c(C)cc3c2)c1	.	.	52	.	.	.	.	.
COc1ccc(CN2CCN(c3ccccc3)CC2)c(C)c1C	.	.	?	.	23743	/	/	/
O=C(Nc1ccc(OC(F)F)cc1)c1cc(S(=O)(=O)N2CCOCC2)ccc1N1CCCC1	?	.	.	?	.	/	/	/
CCC(C)NC(=O)c1c(N)n(Cc2ccc3c(c2)OCO3)c2nc3ccccc3nc12 (stereo not drawn)	.	.	30	.	.	.	.	.
COCCCNCCCCOc1ccc(Br)cc1C	36	.	.	.	.	.	.	.
COc1ccc(N2CCN(C(=O)COC(=O)CC(NC(N)=O)c3ccc(Cl)cc3)CC2)cc1 (stereo not drawn)	.	.	.	.	.	/	/	/
CCOC(=O)c1cc(NC(=O)NC2CCCCC2)c(C)nc1C	.	.	.	.	.	/	/	/
CCOC(=O)C1=C(C)NC(C)=C(C(=O)OCC)C1/C=C/c1ccccc1	.	.	.	.	22125	/	/	/
CN(C)c1nc(N2CCN(c3ccccc3)CC2)c(C#N)c(=O)o1	.	.	.	.	.	/	/	/
CC1CCC/C(=N\NS(=O)(=O)c2ccccc2)C1 (stereo not drawn)	.	.	.	.	.	/	/	/
O=C(CSc1n[nH]c(-c2cccs2)n1)NCCc1ccccc1	/	.	/	/	/	/	/	/
CC1(C)CC(NC(=O)c2cccc([N+](=O)[O-])c2)CC(C)(C)N1	.	.	.	30	.	.	.	.
OC(CNCc1ccccc1)Cn1ccc2ccccc21 (stereo not drawn)	.	.	.	.	.	/	/	/
CNC(=O)COC(=O)C1CCN(S(=O)(=O)c2ccc3c(c2)OCCO3)CC1	.	.	.	.	.	/	/	/
COc1ccc(CCNC2CC(=O)N(CCc3ccccc3)C2=O)cc1OC (stereo not drawn)	.	.	.	.	.	/	/	/
O=C(CSCc1cccc(Br)c1)N1CCOCC1	.	.	.	.	23815	/	/	/
COCc1c(C(=O)Nc2cccc(S(=O)(=O)N3CCCCC3)c2)oc2ccccc12	.	.	.	.	.	/	/	/
COc1cc(OC)cc(C(=O)Nn2cnnc2)c1	?	.	.	37	.	.	.	.
COc1cc2c(cc1OC)/C(=C/C(=O)c1ccc(C)cc1)NCC2	.	.	.	.	.	/	/	/
COc1ccc(C(=O)c2nc3c(n2O)CCCCC3)cc1	.	.	.	.	.	/	/	/
Cc1ccc(-c2cc(-c3ccco3)c3c(N)c(C(=O)NN)oc3n2)cc1	.	.	.	.	.	/	/	/
NS(=O)(=O)c1cc([N+](=O)[O-])ccc1NCc1cccnc1	39	.	.	.	.	.	.	.
Fc1ccc(CNn2cnnc2SCc2ccc(F)cc2)cc1	.	.	.	.	.	/	/	/
NS(=O)(=O)c1ccc(NCc2c(F)cccc2Cl)cc1	46	.	38	.	.	.	.	.
SMILES	BoNT-F LC inh	MazEF act	BoNT A protease	Anthrax LF prot	Autofluor counter	BoNT-A LC CP1	BoNTF LC inh 1	Anthrax LF CP1
Cc1ccc(C(=O)C(C)OC(=O)CN2C(=O)NC3(CCCC3)C2=O)cc1 (stereo not drawn)	/	.	/	/	/	/	/	/
COCc1nnc(NC(=O)CSc2ccc(C)cc2)s1	.	.	.	.	.	/	/	/
O=C1N(c2ccccc2)c2ccccc2C1(O)C(F)(F)F (stereo not drawn)	.	.	.	36	.	.	.	.
Cc1ccc(C(=O)O/N=C/c2c(C(F)(F)F)nn(C)c2Sc2ccc(Cl)cc2)cc1	.	.	.	.	.	/	/	/
CNC(=S)N1N=C(c2cccs2)CC1c1ccc(F)cc1 (stereo not drawn)	50.0	.	.	.	.	.	.	.
Cc1cc(=O)[nH]c2cc(O)ccc12	.	.	.	.	.	/	/	/
CCCCNCCOCCOc1ccc(C)cc1[N+](=O)[O-]	46	.	.	?	?	.	.	.
Cc1ccc(S(=O)(=O)N2CCCN(c3nc4cc(C)ccc4cc3C#N)CC2)cc1	.	.	40	.	.	.	.	.
CSc1ncccc1C(=O)OC(C)C(=O)Nc1cccc(S(=O)(=O)N2CCOCC2)c1 (stereo not drawn)	.	.	.	.	.	/	/	/
CCOc1ccc2nc3sc(C(=O)N4CCOCC4)c(N)c3cc2c1	.	.	.	.	.	.	.	.
O=S(=O)(c1ccccc1F)N1CCc2ccccc2C1	?	.	.	34	.	.	.	.
CCN1CCc2[nH]c3ccccc3c2C1	54	.	.	.	.	.	.	.
Cc1cc([N+](=O)[O-])nn1Cc1ccccc1F	35.3	.	.	.	.	.	.	.
CCn1c(SCC(=O)Nc2ccc(C)cc2)nc(O)cc1=O	42	.	.	.	.	.	.	.
CCOc1ccccc1N1CCN(Cc2cccc(OC)c2OC)CC1	.	.	.	.	16205	/	/	/
CC(=O)c1ccc(S(=O)(=O)Nc2ccc(C(=O)N3CCC3)cc2)cc1	40	.	.	.	.	.	.	.
C[C@H](CO)N1C[C@H](C)[C@@H](CN(C)C(=O)OCc2ccccc2)OCc2cn(nn2)CCCC1=O	.	.	.	.	.	/	/	/
CCOc1ccc(N(C(C)C(=O)N2CCCCCC2)S(C)(=O)=O)cc1 (stereo not drawn)	.	.	.	.	.	/	/	/
COc1ccc(OCCSc2nnc(CCNC(=O)c3ccc(OC)cc3)n2C)cc1	.	.	.	.	.	/	/	/
OC(c1ccc(Cl)cc1)c1ncc(-c2ccccc2Cl)[nH]1 (stereo not drawn)	.	/	.	.	.	/	/	/
COc1cc(C(=O)Nc2ccc(Br)cc2C(=O)c2ccccc2)cc(OC)c1OC	/	.	/	/	/	/	/	/
O=C(CCN1CCOCC1)c1ccc(Br)cc1	40	.	.	.	.	.	.	.
COC(=O)Cc1ccc(NC(=S)N2CCN(c3ccccn3)CC2)cc1	.	.	178	64	.	.	.	.
Cc1nnc(SCC(=O)Nc2ccc(N3CCOCC3)cc2)o1	42	.	.	.	.	.	.	.
O=C(Nc1ccc2c(c1)OCO2)c1ccc2c(c1)S(=O)(=O)c1ccccc1C2=O	.	.	.	.	.	/	/	/

Compound activity: PubChem, several laboratories
